Results on 16 compounds are retold here after PubChem BioAssay (EPA / NIEHS).

Assay [1] can be described thus: Tanguay_ZF_120hpf_MORT_legacy: (Legacy) Oregon State University Tanguay Lab 120 Hour Post-fertilization zebrafish Assay for Mortality (AID 2283633).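 On AC50: fitted as increase in binary mortality versus DMSO negative control.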 The method in brief: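 Brightfield scoring of embryo death (binary) at 24 and 120 hpf; static exposure 6–120 hpf, 28C, sealed and foil-covered. Pronase-dechorionated 5D wild-type larvae, single embryo per well. DMSO 0.64% v/v; trimethyltin chloride 5uM positive control.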

Assay [2] in a line: Tanguay_ZF_120hpf_YSE_legacy: (Legacy) Oregon State University Tanguay Lab 120 Hour Post-fertilization zebrafish Assay for Yolk Sac Edema (AID 2283634). In short, it runs like this:
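Binary brightfield scoring of yolk sac edema at 120 hpf; DMSO baseline, gain-of-signal fitting. Dechorionated 5D larvae, one per well, static exposure 6–120 hpf, 28C, 0.64% DMSO. Dead embryos not scored.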

The nature of assay [3]: Tanguay_ZF_120hpf_AXIS_legacy: (Legacy) Oregon State University Tanguay Lab 120 Hour Post-fertilization zebrafish Assay for Body Axis Malformation (AID 2283635). In short, it runs like this:
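Embryos: 5D wild-type, pronase-dechorionated 4 hpf; static exposure 6–120 hpf, 28C, sealed, dark, 1 embryo/well, 0.64% DMSO. 120 hpf axis malformation scored present/absent; dead embryos excluded. Analysed as gain of signal vs DMSO.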

Assay [4] can be described thus: Tanguay_ZF_120hpf_EYE_legacy: (Legacy) Oregon State University Tanguay Lab 120 Hour Post-fertilization zebrafish Assay for Eye Malformation (AID 2283636).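 Further: binary presence or absence of eye malformation scored by brightfield in 120 hpf larvae.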 The method in brief:
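Binary brightfield scoring of eye defects at 120 hpf after static exposure from 6 hpf of single pronase-dechorionated wild-type embryos (28C, 0.64% DMSO). Non-mortality endpoints omitted where embryos died; fit vs DMSO.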

Assay [5] in a line: Tanguay_ZF_120hpf_SNOU_legacy: (Legacy) Oregon State University Tanguay Lab 120 Hour Post-fertilization zebrafish Assay for Snout Malformation (AID 2283637). In short, it runs like this:
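Binary snout-malformation call at 120 hpf in wild-type 5D embryos, chorion removed by pronase, under static exposure from 6 hpf at 28C (0.64% DMSO). Embryos dying by 24 or 120 hpf excluded.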

Assay [6] can be described thus: Tanguay_ZF_120hpf_JAW_legacy: (Legacy) Oregon State University Tanguay Lab 120 Hour Post-fertilization zebrafish Assay for Jaw Malformation (AID 2283638). The method in brief: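 Binary jaw-malformation calls at 120 hpf by brightfield imaging; DMSO (0.64% v/v) = baseline. Embryos: 5D wild-type, pronase-dechorionated, one per well from 6 hpf, static exposure, 28C, sealed, dark.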

Assay [7] in a line: Tanguay_ZF_120hpf_OTIC_legacy: (Legacy) Oregon State University Tanguay Lab 120 Hour Post-fertilization zebrafish Assay for Otic Vesicle Malformation (AID 2283639). In short, it runs like this: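 Wild-type zebrafish larvae, whole-embryo exposure from early stage to 120 hpf at 28C. Binary brightfield scoring of otic vesicle morphology, fitted in the positive direction against the DMSO baseline.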

A short description of assay [8]: Tanguay_ZF_120hpf_PE_legacy: (Legacy) Oregon State University Tanguay Lab 120 Hour Post-fertilization zebrafish Assay for Pericardial Edema (AID 2283640). The method in brief:
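Static waterborne exposure, 5D wild-type embryos, 28C, to 120 hpf; final DMSO 0.64% (vol/vol). Binary PE call at 120 hpf by brightfield; fitted upward vs DMSO baseline. 5uM trimethyltin chloride as positive control.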

A short description of assay [9]: Tanguay_ZF_120hpf_BRAI_legacy: (Legacy) Oregon State University Tanguay Lab 120 Hour Post-fertilization zebrafish Assay for Brain Malformation (AID 2283641). The method in brief: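 Read-out: binary brain morphology call at 120 hpf (brightfield), fitted in gain-of-signal direction vs DMSO. Wild-type Tropical 5D embryos, static exposure, 28C, 0.64% DMSO final; 5uM trimethyltin chloride as positive control.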

A short description of assay [10]: Tanguay_ZF_120hpf_SOMI_legacy: (Legacy) Oregon State University Tanguay Lab 120 Hour Post-fertilization zebrafish Assay for Somite Malformation (AID 2283647). The method in brief:
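Binary brightfield scoring of somite defects at 120 hpf in 5D wild-type larvae; one dechorionated embryo per well, static exposure from 6 hpf, 28C, sealed and dark. Final DMSO 0.64%; trimethyltin chloride 5uM positive control.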

Assay [11] is described as follows: Tanguay_ZF_120hpf_PFIN_legacy: (Legacy) Oregon State University Tanguay Lab 120 Hour Post-fertilization zebrafish Assay for Pectoral Fin Malformation (AID 2283648).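 Further: each larva judged yes or no for fin defect by brightfield with dead larvae skipped.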 The method in brief:
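Pectoral fin malformation was recorded as a binary endpoint at 120 hpf in wild-type Tropical 5D larvae, which had been dechorionated and exposed statically from 6 hpf at 28C in 0.64% DMSO. Dead embryos were excluded.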

The nature of assay [12]: Tanguay_ZF_120hpf_CIRC_legacy: (Legacy) Oregon State University Tanguay Lab 120 Hour Post-fertilization zebrafish Assay for Circulatory Malformation (AID 2283651). The method in brief:
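Binary circulatory-malformation call at 120 hpf via brightfield imaging, relative to DMSO controls. Embryos (5D strain, chorion removed) received static, light-shielded exposure at 28C.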

Assay [13] is described as follows: Tanguay_ZF_120hpf_SWIM_legacy: (Legacy) Oregon State University Tanguay Lab 120 Hour Post-fertilization zebrafish Assay for Swim Bladder Malformation (AID 2283654).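 Further: swim bladder malformation in each larva scored yes or no under brightfield.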 In short, it runs like this: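 Scoring is binary for swim bladder defects at 120 hpf, by brightfield inspection of zebrafish larvae. Embryos were exposed singly from 6 hpf after pronase dechorionation, at 28C with 0.64% DMSO; mortality excluded scoring.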

Assay [14] can be described thus: Tanguay_ZF_120hpf_NC_legacy: (Legacy) Oregon State University Tanguay Lab 120 Hour Post-fertilization zebrafish Assay for Notochord and Tail Malformation (AID 2283656). In short, it runs like this: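 Binary notochord-distortion calls, made by brightfield inspection, form the read-out; activity is fitted in the positive direction against DMSO. Exposure ran statically from 6 to 120 hpf at 28C with 0.64% DMSO.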

The target in assay [15] is Cellular tumor antigen p53 (Homo sapiens) (UniProt P04637). The assay can be described thus: TOX21_p53_BLA_p4_ratio: Tox21 HCT-116 p53 Agonism Beta-lactamase Assay, Ratio, Phase 4 (AID 2283601). In short, it runs like this: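 Signal is the blue/green (460nm/530nm) ratio of cleaved versus uncleaved CCF4-AM substrate, read after 2 h substrate loading. Cells were HCT116 carrying the p53-responsive beta-lactamase reporter, dosed 16 h at 37C, 5% CO2; CellTiter-Glo measured in parallel.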

A short description of assay [16]: Tanguay_ZF_120hpf_CFIN_legacy: (Legacy) Oregon State University Tanguay Lab 120 Hour Post-fertilization zebrafish Assay for Caudal Fin Malformation (AID 2283649). In short, it runs like this:
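Dechorionated 5D wild-type zebrafish, static exposure 6–120 hpf, 28C, sealed and dark, 0.64% v/v DMSO final. Binary fin-malformation call at 120 hpf, brightfield; gain of signal vs DMSO baseline.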

Assay [17] in a line: Tanguay_ZF_120hpf_TRUN_legacy: (Legacy) Oregon State University Tanguay Lab 120 Hour Post-fertilization zebrafish Assay for Truncated Body (AID 2283655). In short, it runs like this:
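Whole-embryo zebrafish screen: dechorionated 5D embryos, static exposure 6–120 hpf, 28C, sealed foil-covered plates, 0.64% DMSO. Binary truncation call; gain of signal versus DMSO baseline.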

Assay [18] is described as follows: Tanguay_ZF_120hpf_PIG_legacy: (Legacy) Oregon State University Tanguay Lab 120 Hour Post-fertilization zebrafish Assay for Pigmentation Malformation (AID 2283650). In short, it runs like this:
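Pigment malformation recorded as a binary call at 120 hpf in zebrafish (Tropical 5D) exposed singly from 6 hpf after pronase dechorionation. Static, sealed, 28C exposure, 0.64% DMSO; mortality excludes scoring; positive-direction fit against DMSO.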

Records with an inconclusive call do not appear. Activity calls are given as the source filed them. How the source made its calls: active means hit-call score of the fitted dose curve at least 0.9, where 1 is the maximum; inconclusive means response in the unintended direction; inactive means score below 0.9.

Sequence of Cellular tumor antigen p53 (Homo sapiens) (P04637 whole entry, looked up): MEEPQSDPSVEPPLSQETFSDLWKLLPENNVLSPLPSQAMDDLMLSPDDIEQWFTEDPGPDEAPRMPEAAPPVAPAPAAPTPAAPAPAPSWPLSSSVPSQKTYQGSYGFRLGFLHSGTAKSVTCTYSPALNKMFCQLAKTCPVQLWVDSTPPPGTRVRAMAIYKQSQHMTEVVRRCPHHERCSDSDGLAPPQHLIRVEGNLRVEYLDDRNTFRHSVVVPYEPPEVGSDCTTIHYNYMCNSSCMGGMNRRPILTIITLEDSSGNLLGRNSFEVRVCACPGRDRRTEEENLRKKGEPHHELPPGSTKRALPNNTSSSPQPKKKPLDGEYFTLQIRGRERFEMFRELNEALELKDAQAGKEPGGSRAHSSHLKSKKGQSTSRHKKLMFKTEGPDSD

Regarding `Cc1cn([C@H]2C=C[C@@H](CO)O2)c(=O)[nH]c1=O`, the result in assay [1], in [2], in assay [3], in assay [4], in [5] and in assay [6] was inactive. The compound was called inactive in assay [7], in [8], in assay [9], in assay [10], in assay [11] and in [12]. The call in assay [13] and in [14] was inactive.
As for `NCCOCCOCCN`, the outcome in [15], in [1], in [2], in assay [3], in [5] and in assay [8] was inactive. Also, the compound was classed as inactive in assay [9], in assay [10], in assay [11], in assay [16], in assay [12] and in [13]. Further, in assay [17], the outcome was inactive.
On to `CCCCCCC(C=O)=Cc1ccccc1`, for which the call in assay [1], in [2], in assay [3], in [4], in [5] and in assay [8] was inactive. In addition, the call in assay [10], in assay [11], in [12], in assay [13], in [17] and in assay [14] was inactive.
In the case of `N[C@@H](Cc1c[nH]c2ccccc12)C(=O)O`, the compound was called inactive in [1], in assay [2], in assay [4], in assay [7], in assay [10] and in [11]. In addition, the call in assay [16], in assay [12], in [13], in [17] and in assay [14] was inactive.
As to `C/C=C/c1ccc(OC)cc1`, the outcome in [1], in [2], in assay [4], in assay [5], in assay [8] and in [10] was inactive. Besides, the compound was classed as inactive in assay [11], in [16], in [18], in assay [13], in assay [17] and in [14].
Regarding `NC1CCCCC1`, the compound was called inactive in assay [1], in assay [2], in assay [3], in [4], in assay [5] and in [7]. Further, the call in assay [8], in assay [9], in assay [16], in assay [18], in assay [12] and in [17] was inactive. The result in assay [14] was inactive.
Take `OCC(O)CO`: the compound was called inactive in [1], in assay [2], in assay [3], in assay [4], in assay [5] and in [7]. In addition, the compound was classed as inactive in [8], in assay [10], in assay [11], in assay [16], in assay [12] and in assay [13]. Further, the result in assay [17] and in assay [14] was inactive.
As usually defined, the AC50 is the concentration at which the activity in the assay is half-maximal. Take `CCN(CC)CCOc1ccc(C(=C(Cl)c2ccccc2)c2ccccc2)cc1`: the AC50 in [1] is 26.9 µM (active). The outcome in [2], in assay [3], in assay [4], in assay [6], in assay [8] and in [16] was inactive. Besides, the result in assay [12], in [13], in [17] and in assay [14] was inactive.
Consider `CCCCOC(=O)CCCCC(=O)OCCCC`, for which the compound was called inactive in assay [1], in assay [2], in [5], in assay [7], in assay [8] and in assay [10]. The call in assay [11], in assay [16], in [13], in assay [17] and in assay [14] was inactive.
`Cc1cc(Cc2ccc(N)c(C)c2)ccc1N`: the compound was classed as inactive in [1], in assay [2], in [3], in [4], in assay [5] and in assay [7]. Also, the compound was classed as inactive in assay [8], in assay [9], in assay [10], in [11], in assay [16] and in assay [18]. Moreover, the compound was classed as inactive in assay [12], in assay [13], in [17] and in assay [14].
For `NC=O`, the compound was classed as inactive in assay [1], in assay [2], in assay [3], in assay [4], in [5] and in assay [7]. Further, the result in [8], in assay [10], in [11], in [16], in assay [13] and in [17] was inactive. In addition, in [14], the call was inactive.
`CCCC(=O)O`: the compound was called inactive in [1], in assay [2], in [3], in assay [4], in assay [5] and in assay [8]. Moreover, the compound was classed as inactive in assay [10], in assay [11], in assay [16], in assay [12], in assay [13] and in assay [17]. Moreover, the compound was called inactive in assay [14].
For the compound `Cc1ccc(-c2cc(C(F)(F)F)nn2-c2ccc(S(N)(=O)=O)cc2)cc1`, the result in [1], in assay [2], in [3], in assay [4], in assay [5] and in [8] was inactive. The compound was called inactive in assay [9], in assay [11], in [16], in assay [12], in assay [13] and in assay [17]. The compound was called inactive in assay [14].
Take `CSc1ccc(Oc2ccc(S(N)(=O)=O)cc2CN(C)C)cc1C`: the result in [1], in assay [2], in [3], in assay [4], in assay [5] and in assay [8] was inactive. In addition, the call in assay [10], in [11], in assay [16], in assay [12], in [13] and in assay [17] was inactive.
On to `C#CC(O)C(CC)CCCC` (configuration not stated), for which the result in assay [1], in assay [2], in assay [3], in assay [4], in assay [5] and in assay [6] was inactive. Further, the compound was classed as inactive in assay [8], in assay [11], in assay [16], in [12], in assay [13] and in [17]. Further, the call in assay [14] was inactive.
Take `O=NO`: the result in [1], in [2], in [3], in [4], in assay [5] and in assay [8] was inactive. Besides, the compound was classed as inactive in assay [10], in assay [16], in assay [18], in assay [12] and in assay [14].
